Hit rate of the full screen: of about 330,000 compounds, about 4,100 (1.2%) were called active. Only a selection was taken, and actives are over-represented in it overall. A number with no mark means an inactive call. Cut-off read from the data, not from the text of the source: active = inhibition above about 50%; inactive = the rest.

Usually inhibition stands for the drop in the measured response relative to a control, in per cent.

Chain of Sentrin-specific protease 8 (Homo sapiens) (Q96LD8 whole entry, looked up): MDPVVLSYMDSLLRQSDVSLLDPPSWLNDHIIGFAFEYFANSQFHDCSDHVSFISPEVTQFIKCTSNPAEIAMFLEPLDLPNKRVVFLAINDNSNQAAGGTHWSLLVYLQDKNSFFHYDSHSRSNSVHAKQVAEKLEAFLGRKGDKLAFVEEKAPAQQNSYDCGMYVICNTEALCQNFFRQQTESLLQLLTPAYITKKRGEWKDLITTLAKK

The experiment addresses Sentrin-specific protease 8 (Homo sapiens) (UniProt Q96LD8). The experiment is described as follows: SENP8 protease inhibitors, primary screen, biochemical, luminescence (AID 2540). The following applies: purified SENP8, Z-RLRGG-aminoluciferin cleavage, at 10 µM, active compounds read high.
On to `CCOc1ccccc1NC(=O)Cn1nnc(C(=O)NCc2cccs2)c1N`, for which the inhibition is 19.3%.
Then `S=c1[nH]nc(-c2cc(-c3ccccc3)n[nH]2)n1/N=C/c1c2ccccc2cc2ccccc12`, with -9.93%.
As for `Cc1ccc(-n2c(-c3ccc(Cl)cc3)n[nH]c2=S)cc1`, the figure is -0.548%; as for `CCCCOc1ccc(-c2nnc(-c3ccco3)o2)cc1`, 64.8% (active).
On to `Cc1ccsc1C(=O)OCC(=O)c1cc(C)n(CC2CCCO2)c1C` (stereo not drawn), for which the inhibition was 91.1% (active).
Then `O=C(O)c1ccccc1OCc1ccccc1Cl`, with 1.22%; and `CC(C)(C)SCCNC(=O)c1cccc([N+](=O)[O-])c1`, with -0.846%.
Then `O=C(Cn1cc(C(=O)C2CC2)c2ccccc21)Nc1ccccc1Cl`, with 5.51%; and `Cc1ccc2c(c1)NCC(C(=O)NC1CCC(C)CC1)O2` (stereo not drawn), with -10.8%.
As for `COc1ccccc1-n1c(-c2cc(-c3ccco3)[nH]n2)n[nH]c1=S`, the figure is 3.44%; as for `CCCCNC(=O)N1CCN(S(C)(=O)=O)CC1`, -11%; as for `O=c1ccnc(Nc2ccc(Cl)cc2)[nH]1`, -3.3%.
Regarding `O=c1oc2ccccc2cc1-c1cn(-c2ccccc2)c(=S)[nH]1`, the inhibition is -12.9%.
Then `O=C(Nc1ccc2c(c1)OCCO2)c1ccoc1`, with -5.62%; and `FC(F)(F)c1ccnc(Oc2ccc(C3=NCCS3)cc2)c1`, with 67.8% (active); and `O=C(O)Cc1ccc(NC(=O)Nc2cccc3ccccc23)cc1`, with -11%.
Then `CCCCNC(=O)C1CCCNC1=O` (stereo not drawn), with -10.4%.
As for `COc1ccc(/C=C/c2noc(-c3ccccc3OC(C)=O)n2)cc1`, the figure is 88.3% (active).
For `COc1ccc(CCNC(=O)CCn2c(=O)c3ccccc3n(CC(=O)NCC3CCCO3)c2=O)cc1OC` (stereo not drawn), the inhibition was -9.64%.
For `O=C(Nc1cccnc1Cl)c1cc(-c2ccccc2O)on1`, the inhibition was -7.17%.
As for `COc1ccc([N+](=O)[O-])cc1NC(=O)C(C)OC(=O)C1c2ccccc2Oc2ccccc21` (stereo not drawn), the figure is -5.39%; as for `Cc1cc(C)c(NC(=S)N2CCCC2C(=O)O)c(C)c1` (stereo not drawn), -2.97%.
As for `CCNC(=S)N1CCN(CCN=CC2=C(O)CC(C)(C)CC2=O)CC1`, the figure is -4.68%.
As for `Cc1csc(SCC(=O)Nc2sccc2C#N)n1`, the figure is 92.7% (active); as for `O=C(Cc1ccccc1)Nc1cccc(NC(=O)c2ccccc2)c1`, -8.4%; as for `COc1ccc(C(=O)OCC(=O)c2ccc(Cl)s2)c(OC)c1OC`, -5.24%.
Consider `CC(C)CCN1CCN(C/C=C/c2ccco2)CC1CCO` (stereo not drawn), for which the inhibition is 4.76%.
Consider `Cc1cccc(C)c1NC(=O)CNC(=O)c1ccc2c(c1)OCCO2`, for which the inhibition is -10.7%.
On to `CNC(=S)Nc1ccc([N+](=O)[O-])cc1`, for which the inhibition is -4.02%.
As for `O=C(Nc1ccc(C2CC2(Cl)Cl)cc1)c1cccc([N+](=O)[O-])c1` (stereo not drawn), the figure is 50.5% (active); as for `O=C(COC(=O)c1cnccn1)Nc1cccc2ccccc12`, 1.04%; as for `Cc1cccc(NC(=O)Nc2ccc3c(c2)OCO3)n1`, 13.3%.
As for `O=C(c1ccco1)N1CCN(C(=S)Nc2cc(F)cc(F)c2)CC1`, the figure is 2.74%; as for `CC(C)c1ccc(C(=O)OC2CCOC2=O)cc1` (stereo not drawn), 2.09%; as for `Cc1ccc(/C(N)=N/OC(=O)COc2ccc(Cl)c(C)c2)cc1`, -7.2%.
As for `NC(=O)c1ccc(Nc2ccc3c(c2)CCC3)c([N+](=O)[O-])c1`, the figure is -12.7%; as for `Cc1ccc(Nc2nc(C)cc(C)c2C(N)=O)cc1`, 5.13%; as for `O=C1CC(c2ccccc2)=NN1c1ccc([N+](=O)[O-])cc1`, 81.8% (active).
For `CNC(C)C#Cc1ccc2sc3cc(OC)c(OC)cc3c(=O)c2c1` (stereo not drawn), the inhibition was 70.5% (active).
Turning to `Cc1ccc(C)c(NC(=O)CN(C)C(=O)c2ccc3ncsc3c2)c1`, the inhibition is -13.6%.
As for `COc1ccc(N(CC(=O)NC2CCCC2)C(=O)CS(=O)CC(=O)Nc2ccc3c(c2)OCO3)cc1` (stereo not drawn), the figure is -16.6%.
Then `O=c1c(-c2ccccc2)coc2cc(O)ccc12`, with 55% (active); and `CS(=O)(=O)n1nc(-c2ccco2)nc1N`, with 0.284%.
As for `COc1ccc(/C=N/NC(=O)c2cc(-c3cccc(C)c3)nc3ccccc23)cc1O`, the figure is 10.3%; as for `CCCC(C(=O)n1nc(C)cc1C)C(NS(=O)(=O)c1ccc(C)cc1)c1ccccc1` (stereo not drawn), -2.3%; as for `COc1ccc(C/C(C)=N/NC(=O)c2cc(C)oc2C)cc1`, -5.88%.
As to `Cc1ccccc1N1CC(c2nc3ccccc3[nH]2)CC1=O` (stereo not drawn), the inhibition is 2.73%.
With `CCOc1ccc(NC(=S)N2CCC(NC(=O)c3ccccc3)CC2)cc1`, the inhibition is -6%.
As for `CCc1ccc(-c2cc(C(=O)NCc3ccco3)c3ccccc3n2)s1`, the figure is -4.94%; as for `CCOCC(=O)Nc1ncc(S(=O)(=O)c2ccc([N+](=O)[O-])cc2)s1`, 1.6%.
As for `C/C(=N\Nc1nncc2ccccc12)c1ccc(Cl)c([N+](=O)[O-])c1`, the figure is 5.46%; as for `O=C(Nc1ccc(-c2csc(Nc3cccc(C(F)(F)F)c3)n2)cc1)c1cccc(C(F)(F)F)c1`, 2.09%; as for `CCOc1ccccc1OCCCNCc1ccccc1`, -6.65%.
As for `O=C(/C=C/c1ccco1)Nc1ccc(Oc2ccccc2)cc1`, the inhibition was 58.9% (active).
With `COc1ccc(/C=C2/SC(=O)N(CCCCCC(=O)Nc3ccccc3C(=O)O)C2=S)cc1`, the inhibition was 50.3% (active).
`Clc1ccc(CSc2nnc([C@@H]3CCCN3)o2)cc1`: the inhibition was -0.161%.
Then `CCN1CC=C2C(C#N)=C(N)C(C#N)(C#N)[C@H](c3ccoc3)[C@H]2C1`, with 50.7% (active).
Turning to `CC(C)CC(=O)NC(=S)Nc1ccc(F)cc1F`, the inhibition was 3.9%.
In the case of `O=C(Nc1ccccc1)c1ccc2c(c1)OCO2`, the inhibition was 66.7% (active).
As for `COc1ccc(C(=O)NC(=S)Nc2ccc(Cl)cn2)cc1OC`, the figure is -13.1%; as for `CC(=O)Nc1cccc(-c2csc(Nc3cccc(C)n3)n2)c1`, 90.4% (active); as for `Cc1cc(C(F)(F)F)nn1CC(=O)N1CCCC1`, -6.86%.
As for `N#CCc1c(C#N)c(N)nc(N2CCCC2)c1C#N`, the figure is 0.98%; as for `C[C@H](NC(=O)C1CCN(S(=O)(=O)c2ccccc2)CC1)C(=O)NCc1ccccc1`, -3.77%; as for `Cc1ccc(-n2nc3ccc(NC(=O)/C=C/c4ccco4)cc3n2)cc1C`, 15.4%.
Then `Cc1cccc(NS(=O)(=O)c2ccc(C)c(C(N)=O)c2)c1`, with 0.196%; and `COc1ccc(-c2csc(NC(=O)COC(=O)Cc3ccc(Cl)cc3Cl)n2)cc1`, with 2.3%; and `CN(C)c1cc(-c2ccc(F)cc2)oc(=O)c1Cl`, with 2.47%.
With `CCc1ccc(NC(=O)COC(=O)c2cccs2)cc1`, the inhibition was 11.2%.
For the compound `COc1ccc2[nH]c(C(=O)Nc3ccccc3Cl)cc2c1`, the inhibition is -24.6%.
Then `CN(C(=O)Nc1ccc(Cl)cc1)n1cnc2ccccc2c1=O`, with -6.28%; and `COc1cc(NC(=O)COC(=O)c2ccc([N+](=O)[O-])s2)cc(OC)c1OC`, with 63.8% (active).
Then `COC(=O)C1=CN(c2ccc(F)c(F)c2)C=C(C(=O)OC)C1c1ccc([N+](=O)[O-])cc1`, with -9.67%.
For `Cc1nnc(SCc2ccc(C(=O)c3ccc(Cl)cc3)o2)n1-c1ccccc1`, the inhibition is -8.59%.
As to `Cc1cccc(C)c1Nc1nnc(SCC(=O)Nc2sccc2C#N)s1`, the inhibition was 9.07%.
For the compound `Cc1ccc(C(=O)O/N=C(\N)c2ccccn2)cc1Cl`, the inhibition was 78% (active).
In the case of `O=C(c1ccc(F)cc1)n1c(=S)nc2ccccn21`, the inhibition was 64.1% (active).
In the case of `CCOC(=O)C1CCCN(C(=O)COc2ccc(N(C)S(=O)(=O)c3ccc(C)cc3)cc2)C1` (stereo not drawn), the inhibition was -0.395%.
As for `Cc1ccc(-n2cc3ccc([N+](=O)[O-])cc3n2)cc1`, the inhibition was 68.6% (active).
As for `COc1ccc(C(=O)OCC(=O)c2cc(C)n(CC3CCCO3)c2C)cc1[N+](=O)[O-]` (stereo not drawn), the figure is -17.7%.
`O=S(=O)(NCC1CCCO1)c1cnc(Cl)c(Cl)c1` (stereo not drawn): the inhibition was 3.51%.
With `O=C(Nc1ccc(C(=O)O)c(O)c1)c1ccccc1`, the inhibition is 76.3% (active).
As for `COc1ccc(C(=O)OCC(=O)c2ccc(C)c(S(=O)(=O)N3CCOCC3)c2)cc1OC`, the figure is -6.51%.
Then `O=C(Nc1ccccc1C(=O)NCC1CCCO1)c1ccccc1F` (stereo not drawn), with -12.9%; and `CCOc1nnc(C)c2c(C)n(-c3cccc(Cl)c3)nc12`, with 8.66%; and `COc1ccc(N(CC(=O)NCCSCc2cccc(Cl)c2)S(C)(=O)=O)cc1`, with 4.81%.
For the compound `COc1ccccc1NC(=O)C1=C(C)Nc2nc3ccccc3n2C1c1cccs1` (stereo not drawn), the inhibition was -5.43%.
As for `COC(=O)c1ccc(Sc2ccc(F)cc2)c(N)c1`, the figure is -1.32%; as for `CSc1cccc(NC(=O)CSc2ccccc2)c1`, -14.5%.
Take `O=C(c1ccc(F)cc1)n1cc(C(=S)N2CCOCC2)c2ccccc21`: the inhibition was -5.7%.
Then `CN1CCC(N(C)S(=O)(=O)c2ccc(NC(=O)c3cccc(C#N)c3)cc2)CC1`, with -1.55%.
As for `CC(C)n1cnc2c(NCc3ccccc3)cc(OCC3CCN(C)CC3)cc21`, the figure is 44.5%; as for `CCCOc1ccc(CNC(=O)C2CCN(c3nn4c(=O)cc(C)nc4s3)CC2)cc1`, 7.56%.

These data come from PubChem BioAssay AID2540 (Sanford-Burnham Center for Chemical Genomics, 2010).
